Measured values as given in ChEMBL document CHEMBL4513146, “CO-ADD screening of Karazin Kharkiv National University (Ukraine) compounds”.
Entries with a potency or affinity are not part of this list.

Key:
Staphylococcus aureus = conditions: Concentration 32 ug.mL-1;; ASSAY_TEST Inhibition of Bacterial Growth; detection method Absorption (OD600); MEDIA CAMHB; plate type 384well; NBS; CORNING #3640; time 18 hr
Escherichia coli = conditions: Concentration 32 ug.mL-1;; ASSAY_TEST Inhibition of Bacterial Growth; detection method Absorption (OD600); MEDIA CAMHB; plate type 384well; NBS; CORNING #3640; time 18 hr

| Compound | Inhibition (Staphylococcus aureus) [%] | Inhibition (Escherichia coli) [%] |
| --- | --- | --- |
| COc1ccc(OC)c(NC(=O)Cn2nc3ccc(SCc4ccc(Cl)cc4)nn3c2=O)c1 | -2.6 | -8.88 |
| O=C(CSc1nnc2c(=O)n(-c3ccccc3)ccn12)Nc1cccc(F)c1 | 13 | -3.48 |
| COc1ccccc1CNC(=O)Cn1nc2c(N3CCSCC3)nccn2c1=O | 5.62 | -5.9 |
| COC(=O)c1ccccc1NC(=O)Cn1nc2c(SC3CCCCC3)nccn2c1=O | -10.07 | -11.96 |
| COc1ccc(CNC(=O)Cn2nc3c4cc(-c5ccc(C)c(C)c5)nn4ccn3c2=O)cc1 | 6.21 | 2.95 |
| Cc1ccccc1Nc1cc(C)n2c(=O)n(CCc3ccccc3)nc2n1 | -11.65 | -1.35 |
| CCOc1ccc(-n2ccn3c(SCC(=O)Nc4cccc(Cl)c4)nnc3c2=O)cc1 | -0.75 | 2.43 |
| O=C(CSc1nnc2ccc(C(=O)NCc3ccccc3)cn12)Nc1ccccc1Br | 7.29 | -1.34 |
| Cc1cc(C)cc(N(Cc2cc(C)ccc2C)S(=O)(=O)c2cccn3c(C)nnc23)c1 | 6.88 | -2.32 |
| COc1ccccc1CNC(=O)Cn1nc2c(SCc3ccc(Cl)cc3)nccn2c1=O | 6.37 | -3.98 |
| CCOC(=O)c1ccc(NC(=O)Cn2nc3ccc(S(=O)(=O)C(C)(C)C)nn3c2=O)cc1 | 5.05 | -4.95 |
| Cc1cc(C)cc(NC(=O)Cn2nc3c(N4CCCC4)nccn3c2=O)c1 | 12.35 | -0.75 |
| Cc1ccc(Oc2nccn3c(=O)n(CC(=O)Nc4cccc(Cl)c4)nc23)cc1 | -3.9 | -9.06 |
| Cc1ccc(-c2cc3c4nn(CC(=O)Nc5ccc(F)cc5Cl)c(=O)n4ccn3n2)cc1 | -0.44 | -5.61 |
| Cc1cccc(N(C)C(=O)Cn2nc3cc(C)nc(Nc4ccc(C)c(F)c4)n3c2=O)c1 | -15.22 | 0.9 |
| CCc1nnc2c(SCC(=O)Nc3c(C)cc(C)cc3C)nc3ccccc3n12 | 7.54 | 3.61 |
| CCc1nnc2c(=O)n(CC(=O)Nc3ccc(Br)cc3F)c3ccccc3n12 | -3.08 | 3.54 |
| Cc1ccc(-n2ccn3c(=O)n(Cc4ccccc4Cl)nc3c2=O)cc1C | 0.51 | -7.32 |
| Cc1c(Cl)cccc1NC(=O)CSc1nc2ccccc2n2c(C)nnc12 | 7.92 | 3.58 |
| CCc1ccccc1NC(=O)Cn1nc2c(Sc3ccc(C)cc3C)nccn2c1=O | 1.94 | -4.21 |
| Cc1ccc(NC(=O)Cn2nc3c(Sc4cccc(F)c4)nccn3c2=O)cc1F | 12.19 | 1.14 |
| Cc1ccccc1Oc1nccn2c(=O)n(CC(=O)Nc3ccccc3C(F)(F)F)nc12 | 10.19 | 1.35 |
| CSc1cccc(NC(=O)Cn2nc3c(Sc4ccc(C)cc4C)nccn3c2=O)c1 | -13.41 | -16.34 |
| Cc1cc(C)cc(Oc2nc3ccccc3n3c(=O)n(CC(=O)Nc4ccc5c(c4)OCO5)nc23)c1 | 0.02 | -5.83 |
| COC(=O)c1cccc(NC(=O)Cn2nc3c(Sc4ccc(C)cc4C)nccn3c2=O)c1 | 10.39 | -5.72 |

| Compound | Inhibition (Staphylococcus aureus) [%] | Inhibition (Escherichia coli) [%] |
| --- | --- | --- |
| CCc1nnc2c(S(=O)(=O)N(Cc3ccccc3C)c3ccc(Cl)cc3)cccn12 | -22.93 | -4.88 |
| Cc1ccc(NC(=O)CSc2nnc3c4cc(-c5ccccc5)nn4ccn23)c(C)c1 | -9.27 | -11.37 |
| O=C(Cn1nc2ccc(Sc3ccccc3)nn2c1=O)N1CCN(c2ccc(F)cc2)CC1 | 9.78 | 1.58 |
| COc1ccc(NC(=O)Cn2nc3ccc(SC(C)C)nn3c2=O)cc1OC | -2.31 | 0.47 |
| Cc1ccc(C)c(Cn2nc3c(=O)n(-c4cccc(Cl)c4C)ccn3c2=O)c1 | -0.35 | -10.27 |
| CCc1ccc(N(Cc2cccc(C)c2)S(=O)(=O)c2cccn3c(C)nnc23)cc1 | -11.31 | 0.34 |
| CCc1cccc(NC(=O)Cn2nc3ccc(SC4CCCCC4)nn3c2=O)c1 | 13.65 | -0.36 |
| Cc1ccc(CNC(=O)c2ccc3nn(CC(=O)Nc4ccc(C(F)(F)F)cc4)c(=O)n3c2)cc1 | -2.47 | -0.22 |
| COc1ccc(NC(=O)Cn2nc3c4cc(-c5ccc(C)c(C)c5)nn4ccn3c2=O)cc1OC | 7.31 | -0.24 |
| O=C(Cn1nc2n(CCc3ccccc3)c(=O)c3ccccc3n2c1=O)Nc1ccc2c(c1)OCO2 | -2.08 | -8.34 |
| COc1ccc(NC(=O)c2ccc3nn(CC(=O)Nc4cc(Cl)ccc4OC)c(=O)n3c2)cc1 | 7.85 | -6.87 |
| COC(=O)c1ccc(NC(=O)Cn2c(=O)c3nnc(C(C)C)n3c3ccccc32)cc1 | 8.86 | 0.09 |
| Cc1cc(C)cc(Nc2nc(C)cc3nn(CC(=O)N(C)c4cccc(C)c4)c(=O)n23)c1 | 5.67 | -3.82 |
| Cc1cc2nn(CC(=O)Nc3cc(F)ccc3F)c(=O)n2c(Nc2ccc(F)c(C)c2)n1 | -14.31 | 0.42 |
| CCc1ccccc1Sc1nccn2c(=O)n(CC(=O)Nc3cc(C)ccc3C)nc12 | 15.04 | 0.5 |
| O=C(CSc1nnc2c(=O)n(-c3ccccc3)ccn12)N1CCN(c2ccc(F)cc2)CC1 | 7.73 | -1.4 |
| Cc1nnc2c(S(=O)(=O)N(Cc3cccc(Cl)c3)c3ccc(F)c(F)c3)cccn12 | 3.24 | -3.66 |
| COc1cccc(Oc2nccn3c(=O)n(CC(=O)Nc4ccccc4C(F)(F)F)nc23)c1 | 13.2 | -0.25 |
| CCc1ccc(NC(=O)Cn2nc3c(Oc4cccc(OC)c4)nccn3c2=O)cc1 | 5.31 | -1.12 |
| COc1cc(NC(=O)CSc2nnc3c(=O)n(-c4ccc(C)c(C)c4)ccn23)cc(OC)c1 | 3.54 | -13.82 |
| Cn1c(=O)c2ccc(C(=O)NC3CCCCC3)cc2n2c(=O)n(CC#N)nc12 | 10.61 | 1.2 |
| O=C(Cn1nc2nc(Nc3ccc(F)cc3)ccn2c1=O)Nc1ccc(F)cc1 | -16.48 | -2.62 |
| O=C(CSc1nnc2c(=O)n(-c3cccc(F)c3)ccn12)N1CCN(c2ccc(F)cc2)CC1 | 3.76 | 1.02 |
| CCc1ccc(Cn2c(=O)c3sccc3n3c(SCc4cccc(C(F)(F)F)c4)nnc23)cc1 | 5.26 | -0.8 |
